# Most compounds without a hit are left out; they make up all but 1.3% or so of the library.
# GLD-1 TGE inh: GLD-1-TGE RNA interaction inhibition (C. elegans) | Q17339 | purified GLD-1 + fluorescein TGE RNA, fluorescence polarization | inhibition, % at 5.96 µM | actives 0.44% (n = 320,000) | AID 2280;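 active = percent inhibition above a per-plate cutoff, the plate mean of test compounds plus 3 SD, cut at about 30% in these data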;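 note: 0% = DMSO wells with GLD-1 and probe and 100% = wells lacking GLD-1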
# EBV gp42 block: EBV gp42 inhibition; inhibition, % (tested at 21.74 µM); AID 1085; Q1HVG2; actives 0.42% (n = 220,000); Fluorescence polarization binding assay, mP read-out; in the data active = inhibition above about 50%
# Target sequence (Q1HVG2 whole entry, looked up): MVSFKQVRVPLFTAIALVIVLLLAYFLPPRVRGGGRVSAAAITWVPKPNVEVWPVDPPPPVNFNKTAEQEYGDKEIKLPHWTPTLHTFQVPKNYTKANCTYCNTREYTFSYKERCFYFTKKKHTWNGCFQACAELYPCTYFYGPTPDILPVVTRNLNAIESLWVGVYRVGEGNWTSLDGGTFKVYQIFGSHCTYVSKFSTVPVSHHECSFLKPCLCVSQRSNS
# MEX-5 binding: C. elegans MEX-5 TCR-2 RNA binding activity. Q9XUB2. MEX-5/FITC-TCR2 RNA binding, fluorescence polarization; active compounds read low. activity score (negative = inhibition of binding), % at 10 µM. actives 0.38% (n = 300,000). AID 1832;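 active = inhibition past about -25% in most replicates, and total fluorescence under double the plate's negative control median, limit read from the data; inconclusive = replicates evenly split on the limit, or fluorescence at least double controls; inactive = too little inhibition in most replicates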;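 note: 0% = DMSO and -100% = 5 µM competing unlabeled TCR2 RNA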
# Bcl-xL primary: inhibitors of human Bcl-xL; GST-Bcl-xL / FITC-Bim BH3 peptide fluorescence polarization; inhibition, % at 10.9 µM; actives 0.7% (n = 320,000);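 active = inhibition above the mean of all tested compounds plus 3 SD, cutoff set per campaign, cut at about 30% in these data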;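 note: 0% = DMSO wells and 100% = unlabeled Bim-BH3 peptide competitor; inhibitors lower millipolarization by displacing the labeled peptide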
# Target sequence (Q07817 whole entry, looked up): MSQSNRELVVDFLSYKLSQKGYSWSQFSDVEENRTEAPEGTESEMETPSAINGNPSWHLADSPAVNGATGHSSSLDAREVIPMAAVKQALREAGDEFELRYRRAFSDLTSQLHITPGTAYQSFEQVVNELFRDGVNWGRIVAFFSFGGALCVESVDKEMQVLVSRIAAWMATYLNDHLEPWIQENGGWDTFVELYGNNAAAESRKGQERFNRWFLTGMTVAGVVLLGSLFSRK
# MCL1-BIM inh: disrupts human MCL1 binding to BIM-BH3 peptide. GST-MCL1 / FITC-Bim-BH3 fluorescence polarization. Q07820. AID 2057. inhibition, % at 10.9 µM. actives 0.68% (n = 320,000);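 active = inhibition above the mean inhibition of all tested compounds plus 3 SD, set per campaign, cut at about 40% in these data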;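 note: 0% = DMSO wells and 100% = unlabeled Bim-BH3 peptide control; higher means more loss of mP so more displacement of Bim peptide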
# Numbers without * were called inactive; ? = inconclusive; nt = no result shown.
SMILES,GLD-1 TGE inh,EBV gp42 block,MEX-5 binding,Bcl-xL primary,MCL1-BIM inh
COC(=O)c1ccc(COc2ccc(/C=C(\C#N)c3nc4ccccc4[nH]3)cc2OC)o1,1,-42,-30*,3,4
CC(=O)c1[nH]c(C)c(C(=O)N2CCCC(Nc3cccc(F)c3)C2)c1C (stereo unspecified),7,nt,2,5,3
Cc1ccccc1OCc1nnc(SCC(=O)NCc2ccco2)n1C,5,5,0,1,4
Cc1ccccc1-c1nc2sc(C)c(C)c2c(=O)o1,3,nt,-2,8,-8
C/C(=N\NC(=O)OC(C)(C)C)c1cccc([N+](=O)[O-])c1,8,-9,nt,3,4
CCOc1ccc(C2/C(=C(/O)c3ccc4c(c3)CC(C)O4)C(=O)C(=O)N2CCCn2ccnc2)cc1OCC (stereo unspecified),2,nt,-4,0,4
Cc1oc2c(O)c(O)ccc2c(=O)c1-c1ccccc1,5,-2,-3,10,36
CCOCCCNc1nc2nc3ccc(C)cn3c(=O)c2cc1C(=O)NCC1CCCO1 (stereo unspecified),-1,-11,-34*,8,2
NC(=O)c1cc(S(=O)(=O)N2CCCC2)ccc1OCCOc1ccccc1,0,nt,nt,1,5
Cc1ccc(S(=O)(=O)NNC(=S)NC(=O)c2ccc([N+](=O)[O-])cc2)cc1,0,-6,-31*,15,17
O=C(CSc1ncccn1)N/N=C/c1cccc(OC2CSC2)c1,1,-3,-2,1,6
COc1ccccc1NC(=O)/C(C#N)=C/c1ccncc1,9,nt,0,0,7
CCc1ccc(NC(=O)c2ccc3ncsc3c2)cc1,nt,146*,0,nt,nt
CCC(=O)NC(c1cc(Cl)c2ccccc2c1O)C1CC1 (stereo unspecified),-4,nt,nt,151*,-5
Cc1cc(C)n2nc(SCCOc3ccccc3F)nc2n1,-1,-9,0,2,0
COc1ccccc1C1C(C#N)=C(N)Oc2c1oc(CO)cc2=O (stereo unspecified),5,-6,-6,4,8
CC(=O)c1cccc(NC(=O)C2CCN(C(=O)c3cccs3)CC2)c1,-7,nt,1,4,7
c1ccc(-c2nn3c(Cn4nnc5ccccc54)nnc3s2)nc1,14,20,-4,38*,48*
Cc1cccc(CN2C(=O)N/C(=C/c3ccc(C)s3)C2=O)c1,-81,-97,-29*,-56,-74
Cc1cc(/C=C(/C#N)c2nc3ccccc3[nH]2)c(C)n1-c1ccccc1C(=O)O,-18,19,-3,10,5
COc1ccc(CN2CCNC(=O)C2CC(=O)NCC2CCOCC2)c(F)c1 (stereo unspecified),10,nt,-5,17,10
CC(c1nccs1)N(C)c1nc2nonc2nc1NC1CC1 (stereo unspecified),28,0,-8,33*,37
CC(=O)C(=Nc1ccccc1Cl)NNc1ccc(Cl)cc1,5,6,-8,31*,31
Cc1ccc(-c2nc(N=Nc3ccc(O)cc3)n[nH]2)cc1,-5,-14,-5,3,0
O=C(NCCc1ccc(Cl)cc1)C1CCC(=O)N(C2CCCCCC2)C1 (stereo unspecified),1,nt,-2,135*,2
SMILES,GLD-1 TGE inh,EBV gp42 block,MEX-5 binding,Bcl-xL primary,MCL1-BIM inh
CC[C@]12CCCN3CCc4c(n(c5ccccc45)[C@](O)(C(=O)OC)C1)[C@@H]32,2,nt,nt,3,5
O=C(Nc1ccc(N2CCOCC2)cc1)C1CCCN(S(=O)(=O)c2cccc(C(F)(F)F)c2)C1 (stereo unspecified),-6,-19,2,0,-4
O=C(O)c1cc(-c2ccc(/C=c3\sc4nc5ccc(Br)cc5n4c3=O)o2)ccc1Cl,-52,nt,-29*,-27,-8
CCOC(=O)/C=c1\s/c(=C\c2ccc3cc(OC)ccc3c2)c(=O)n1CC(=O)NCc1ccc2c(c1)OCO2,3,-42,-31*,7,3
CCN(c1cccc(C)c1)S(=O)(=O)c1c(C)[nH]c(C)c1C(=O)N1CCCCC1,-1,nt,1,4,3
Cc1nn(CC(=O)N2CCN(S(=O)(=O)c3ccccc3)CC2)c(C)c1[N+](=O)[O-],-2,nt,nt,6,-2
CC(C)N1CC=C2C(C#N)=C(N)C(C#N)(C#N)C(c3ccccc3)C2C1 (stereo unspecified),93*,72*,?,117*,128*
CC(C)COc1ccc(C(=O)NC(CC(C)C)C(=O)O)cc1 (stereo unspecified),-6,144*,-4,-1,-4
CCNC(=S)NC(=NCc1cccnc1)Nc1nc(C)cc(C)n1,13,nt,11,38*,46*
COC(=O)c1ccccc1NC1=C/C(=N\S(=O)(=O)c2ccc(C(=O)O)cc2)c2ccccc2C1=O,15,nt,-4,40*,45*
CN1/C(=C\C=C2/SC(=S)NC2=O)C(C)(C)c2ccccc21,-101,-155,22,37*,-13
CC1(C)CC(=O)C/C(=N/NC(=O)CCCOc2ccc(Cl)cc2Cl)C1,-5,-17,3,-5,-6
CCOC(=O)C(=O)C1=CN(Cc2ccccc2)C=C(C#N)C1,25,nt,1,43*,47*
Fc1ccc(-c2ccnc3nc(N4CCN(c5ccccc5)CC4)nn23)cc1,11,-3,0,7,10
C=CCOn1c(=O)c(-c2cc3ccccc3o2)[n+]([O-])c2ccccc21,7,-12,-27*,45*,39
O=C(O)c1ccc2c(c1)C1C=CCC1C(c1ccncc1)N2 (stereo unspecified),9,-9,-24,18,19
CNC(=O)c1oc(-c2ccccc2)nc1C,-1,-7,-1,6,-1
N#Cc1ccc[n+](CC(=O)c2ccc(Cl)cc2)c1,16,nt,-4,33*,40
CC1(OC(=O)C2CCCC2)C(=O)C=C2C=C3CCCCN3C=C2C1=O (stereo unspecified),18,-12,-8,32*,47*
COCCNC(=O)CCC(=O)NNc1nc2ccccc2c2nc(C)nn12,-4,-13,-45*,3,-4
CCn1c(SCc2nc3sc(C(=O)O)c(C)c3c(=O)[nH]2)nc2ccccc21,0,19,-43*,24,28
CCN1C(=O)/C(=C2/Sc3ccccc3N2CC)SC1=S,6,nt,-18,-1,6
